Test results from the antibiotic and cytotoxicity screens of Wong et al. (2023).
About 1,500 (3.8%) of roughly 39,000 compounds were called active. This excerpt belongs to a sample that is enriched for actives.

What follows are compounds tested on HSkMC (human skeletal muscle cells) (assay: cytotoxicity call (relative viability < 0.9)). Conditions: 10 µM.

SMILES	cytotoxicity call
C[C@@H]1CN([C@@H](C)CO)C(=O)Cc2cc(NC(=O)Cn3cnnn3)ccc2O[C@@H]1CN(C)Cc1ccc(C(F)(F)F)cc1	inactive
Cc1ccc2nc([C@H](N)C(C)C)[nH]c2c1	inactive
Cc1noc(C)c1NC(=O)Nc1ccc2c(c1)C(=O)N([C@@H](C)CO)C[C@H](C)[C@@H](CN(C)C(=O)Nc1cccc3ccccc13)OCCCC[C@H](C)O2	inactive
CC(C)NC(=O)Nc1ccc2c(c1)C(=O)N([C@@H](C)CO)C[C@H](C)[C@@H](CN(C)Cc1ccc3c(c1)OCO3)O2	inactive
COc1ccc2cc(-c3cc(-c4cc(Cl)cc(Cl)c4)nn3[C@@H](C)c3ccc(C(=O)NCCC(=O)O)cc3)ccc2c1	active
Cc1noc(C)c1NC(=O)N(C)C[C@H]1Oc2c(NC(=O)NC(C)C)cccc2C(=O)N([C@@H](C)CO)C[C@H]1C	inactive
C[C@H]1CCCCO[C@H](CN(C)Cc2ccc(C(F)(F)F)cc2)[C@@H](C)CN([C@@H](C)CO)C(=O)c2cc(N(C)C)ccc2O1	inactive
C[C@H]1CN([C@@H](C)CO)C(=O)CCCn2cc(nn2)CO[C@@H]1CN(C)C(=O)c1ccc(N2CCN(C)CC2)cc1	inactive
CN1CCCN=C1C=Cc1cccc(O)c1.O=C(O)c1cc2ccccc2c(Cc2c(O)c(C(=O)O)cc3ccccc23)c1O	inactive
COc1ccc(C#Cc2ccc3c(c2)[C@]2(C(=O)N3)[C@H](C(=O)O)[C@H]3C(=O)O[C@H](c4ccccc4)[C@H](c4ccccc4)N3[C@@H]2c2ccccc2OCCO)cc1	inactive
O=C1CNC(=O)N1C1CCNCC1	inactive
C[C@@H]1CCCCO[C@@H](CN(C)Cc2ccccc2)[C@H](C)CN([C@@H](C)CO)C(=O)c2cc(NC(=O)Nc3ccc(C(F)(F)F)cc3)ccc2O1	inactive
C[C@@H]1CN([C@@H](C)CO)C(=O)Cc2cc(NC(=O)C3CCCCC3)ccc2O[C@@H]1CN(C)Cc1ccc(C(F)(F)F)cc1	active
C[C@H](CO)N1C[C@H](C)[C@H](CN(C)Cc2ccc(Oc3ccccc3)cc2)Oc2ccc(NC(=O)Nc3ccc(C(F)(F)F)cc3)cc2C1=O	active
Cc1ccc(S(=O)(=O)N(C)C[C@H]2Oc3ccc(NC(=O)Nc4ccc(C(F)(F)F)cc4)cc3CC(=O)N([C@H](C)CO)C[C@H]2C)cc1	active
C[C@@H]1CCCCO[C@@H](CN(C)C(=O)CCCN(C)C)[C@@H](C)CN([C@H](C)CO)C(=O)c2cc(NC(=O)Nc3ccc(C(F)(F)F)cc3)ccc2O1	inactive
CO[C@@H]1CN(C)C(=O)c2ccc(NC(=O)C3CCOCC3)cc2OC[C@@H](C)N(C(=O)C2CCOCC2)C[C@H]1C	inactive
Cc1noc(C)c1S(=O)(=O)Nc1ccc2c(c1)C(=O)N([C@@H](C)CO)C[C@H](C)[C@H](CN(C)Cc1ccc(Cl)c(Cl)c1)OCCCC[C@@H](C)O2	inactive
C[C@@H]1CN([C@@H](C)CO)C(=O)c2cccc(NC(=O)c3nc4ccccc4s3)c2O[C@H]1CN(C)Cc1ccc(C(F)(F)F)cc1	inactive
COc1ccc(CN(C)C[C@H]2Oc3ccc(NC(=O)Nc4cccc5ccccc45)cc3CC(=O)N([C@H](C)CO)C[C@H]2C)cc1	active
COc1ccc(CCNC(=O)[C@@]2(Sc3ccc(C)cc3)CC(=O)N(C3CCCCC3)[C@@H]2c2ccc(CO)cc2I)cc1	inactive
CC(=CCC1=C(C)C(=O)c2ccccc2C1=O)CCCC(C)CCCC(C)CCCC(C)C (centres undefined)	inactive

SMILES	cytotoxicity call
CC(C)NC(=O)Nc1ccc2c(c1)C(=O)N([C@@H](C)CO)C[C@@H](C)[C@H](CN(C)S(=O)(=O)c1cn(C)cn1)O2	inactive
COc1ccccc1S(=O)(=O)N(C)C[C@@H]1Oc2c(NC(=O)Nc3cccc4ccccc34)cccc2C(=O)N([C@@H](C)CO)C[C@H]1C	inactive
C[C@@H]1CN([C@@H](C)CO)C(=O)c2cccc(NC(=O)c3cnccn3)c2O[C@@H]1CN(C)S(=O)(=O)c1ccc(Cl)cc1	inactive
C[C@H](CO)N1C[C@H](C)[C@H](CN(C)C(=O)Nc2cccc3ccccc23)Oc2c(NS(=O)(=O)c3ccc(Cl)cc3)cccc2C1=O	inactive
C[C@H](CO)N1C[C@H](C)[C@H](CN(C)Cc2ccncc2)OCCCC[C@H](C)Oc2ccc(NC(=O)Cc3ccccc3)cc2C1=O	inactive
C[C@@H]1CN([C@@H](C)CO)C(=O)Cc2cc(NS(=O)(=O)c3ccc(F)cc3)ccc2O[C@H]1CN(C)Cc1ccc(Oc2ccccc2)cc1	inactive
O=C(Nc1cccc2cccnc12)[C@H]1[C@@H](c2ccc(Br)cc2)CC(=O)N1C(=O)OCc1ccccc1	inactive
Cc1noc(C)c1NC(=O)Nc1ccc2c(c1)C(=O)N([C@@H](C)CO)C[C@H](C)[C@@H](CN(C)Cc1ccc(Cl)c(Cl)c1)OCCCC[C@@H](C)O2	inactive
O=C1O[C@@H](c2ccccc2)[C@@H](c2ccccc2)N2[C@@H](c3ccc(O)cc3)[C@]3(C(=O)Nc4ccccc43)[C@@H](C(=O)NC[C@H](O)c3ccccc3)[C@H]12	inactive
C[C@H](CO)N1C[C@H](C)[C@@H](CN(C)Cc2ccc3c(c2)OCO3)Oc2ccc(NC(=O)Nc3ccc(C(F)(F)F)cc3)cc2CC1=O	active
Nc1ncnc2c1ncn2[C@H]1O[C@@H](CO)[C@H](O)[C@@H]1S	inactive
CN(Cc1ccccn1)C(=O)[C@@]12COC[C@@H]1CN(S(C)(=O)=O)C2	inactive
C[C@@H]1CN([C@@H](C)CO)C(=O)c2cccc(NC(=O)NC3CCCCC3)c2O[C@H]1CN(C)Cc1ccc(C(F)(F)F)cc1	inactive
COc1ccccc1-c1ccc2c(c1)O[C@@H](CN(C)CC1CCOCC1)[C@@H](C)CN([C@@H](C)CO)S2(=O)=O	inactive
C[C@@H]1CN([C@H](C)CO)C(=O)Cc2cc(NS(=O)(=O)c3ccc(F)cc3)ccc2O[C@@H]1CN(C)Cc1ccc(Cl)c(Cl)c1	active
C[C@H]1CN([C@@H](C)CO)C(=O)c2cccc(NC(=O)Nc3ccc(F)cc3)c2O[C@@H]1CN(C)Cc1ccc(Cl)c(Cl)c1	active
COc1cccc(S(=O)(=O)N(C)C[C@@H]2Oc3ncc(C#CC(C)C)cc3C(=O)N([C@@H](C)CO)C[C@@H]2C)c1	inactive
C[C@@H]1CCCCO[C@H](CN(C)S(=O)(=O)c2ccccc2)[C@@H](C)CN([C@@H](C)CO)C(=O)c2cc(NC(=O)C3CCCCC3)ccc2O1	inactive
C[C@@H]1CN([C@@H](C)CO)C(=O)c2cc(NC(=O)Nc3cccc4ccccc34)ccc2O[C@@H](C)CCCCO[C@@H]1CN(C)CC1CCCCC1	active
C[C@@H]1CN([C@H](C)CO)C(=O)c2cccc(NC(=O)Nc3ccc(F)cc3)c2O[C@@H]1CN(C)CC1CCCCC1	inactive
COc1ccc(NC(=O)Nc2ccc3c(c2)C(=O)N([C@@H](C)CO)C[C@@H](C)[C@H](CN(C)Cc2ccc(C(F)(F)F)cc2)O3)cc1	inactive
COC(=O)C12CC3(C(=O)OC)CC(C(=O)OC)(CC(C(=O)OC)(C1)C3=O)C2=O	inactive

SMILES	cytotoxicity call
C[C@@H]1CN([C@@H](C)CO)C(=O)c2cccc(NC(=O)Nc3ccccc3)c2O[C@@H]1CN(C)C(=O)Nc1ccc(C(F)(F)F)cc1	inactive
C[C@H]1CN([C@@H](C)CO)C(=O)c2cc(NC(=O)Nc3ccccc3)ccc2O[C@H]1CN(C)Cc1ccc(C(F)(F)F)cc1	inactive
COc1ccc([Si](C)(C)[C@@H]2[C@@H](CC(=O)N(CCO)Cc3ccccc3)O[C@]3(C(=O)N(C)c4c(Br)cc(C)cc43)[C@H]2C)cc1	inactive
C[C@@H]1CN([C@H](C)CO)C(=O)c2cc(NC(=O)Nc3ccc(F)cc3)ccc2O[C@H]1CN(C)Cc1ccc(-c2ccccc2)cc1	active
C[C@H](CO)N1C[C@H](C)[C@H](CN(C)Cc2ccc(C(=O)Nc3ccccc3N)cc2)Oc2ccc(NC(=O)Cc3cn(C)c4ccccc34)cc2C1=O	inactive
COc1ccccc1CNC(=O)C[C@@H]1C[C@@H]2c3cc(NC(=O)c4ccc5c(c4)OCO5)ccc3O[C@@H]2[C@@H](CO)O1	inactive
C[C@@H]1CN([C@H](C)CO)C(=O)c2cc(NC(=O)C3CCCCC3)ccc2O[C@@H]1CN(C)Cc1ccc(-c2ccccc2)cc1	inactive
C[C@H](CO)N1C[C@H](C)[C@H](CN(C)C(=O)Nc2ccc3c(c2)OCO3)Oc2c(NC(=O)Nc3ccc(C(F)(F)F)cc3)cccc2C1=O	inactive
C[C@H]1CN([C@@H](C)CO)C(=O)CCCn2nncc2CO[C@@H]1CN(C)C(=O)Nc1ccc(N2CCCCC2)cc1	inactive
Cn1nnc2c1CCN(C(=O)CS(C)(=O)=O)[C@@H]2COCC1CC1	inactive
O=C(C[C@H]1CC[C@@H](NC(=O)Cc2ccccn2)[C@H](CO)O1)NCCc1ccncc1	inactive
Cc1cc(C=Cc2ccc3cc(N(C)C)ccc3[n+]2C)c(C)n1-c1ccccc1.O=C([O-])c1cc2ccccc2c(Cc2c(O)c(C(=O)O)cc3ccccc23)c1O	active
C[C@H]1CN([C@@H](C)CO)C(=O)c2cc(NC(=O)Cn3cnnn3)ccc2O[C@@H]1CN(C)C(=O)NC1CCCCC1	inactive
Cc1noc(C)c1NC(=O)N(C)C[C@@H]1Oc2c(NC(=O)c3ccc(-c4nccs4)cc3)cccc2C(=O)N([C@H](C)CO)C[C@@H]1C	inactive
C=CC(=O)NS(=O)(=O)c1ccccc1	inactive
Cc1ccc(S(=O)(=O)Nc2ccc3c(c2)C(=O)N([C@@H](C)CO)C[C@@H](C)[C@H](CN(C)C(=O)Nc2ccc(C(F)(F)F)cc2)O3)cc1	inactive
C[C@H]1CCCCO[C@H](CN(C)S(=O)(=O)c2ccc(Cl)cc2)[C@@H](C)CN([C@@H](C)CO)C(=O)c2cc(NS(=O)(=O)c3ccc(Cl)cc3)ccc2O1	inactive
C[C@@H]1CN([C@@H](C)CO)S(=O)(=O)c2ccc(-c3ccc(C(=O)N(C)C)cc3)cc2O[C@H]1CN(C)C(=O)Cc1ccccn1	inactive
C[C@@H]1CN([C@H](C)CO)C(=O)c2cc(/C=C/c3ccccc3)cnc2O[C@H]1CN(C)C(=O)c1cnccn1	inactive
C[C@@H]1CN([C@@H](C)CO)C(=O)c2cc(NC(=O)Nc3cccc4ccccc34)ccc2O[C@@H](C)CCCCO[C@H]1CN(C)C(=O)Nc1cccc2ccccc12	inactive
